In the library only some 3.8% were active in any assay of this set; here they are far more common.
ATXN viability – reduces viability in counter-screen for ATXN expression inhibitors. S2 cells (HEK-293 line with an ATXN2-luciferase reporter) viability, CellTiter-Fluor protease fluorescence, 24 h. Potency, µM (highest dose often 56.7 µM), usual class: cytotoxic. hit rate 0.49% among 400,000; also: nearly all actives have a fitted effect of over 40% in size
ATXN2 expr inh – ATXN2 expression inhibition; Potency, µM (doses to about 57 µM), for inactives: at the highest dose activity change, negative = inhibition, hits mostly inhibitors; HEK-293 ATXN2-luciferase reporter, luminescence, 24 h; hit rate 0.72% among 360,000; AID 1745845; also: % is scaled to controls: 0 for no effect and ±100 for the full control effect; nearly all actives have a fitted effect of over 55% in size
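qHTS (up to 57 uM final) was run with 24 h compound exposure of reporter cells at 37 °C. Each well was multiplexed: SteadyGlo luminescence measured ATXN2-luciferase expression after a fluorogenic Gly-Phe-AFC viability readout (25 uM final).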
HT1080 IDH1KD tx – kills HT-1080 cells with IDH1 knockdown | HT-1080 IDH1 knockdown viability, ATP luminescence, 48 h | Potency, µM (doses to about 46.1 µM), for the others: at the top dose activity, negative = toxicity, most hits filed as cytotoxic | hit rate 2% among 360,000 | AID 686971;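 also: 0% = DMSO wells and -100% = cell-free medium wells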
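IDH1KD HT-1080 cells, 750/well, RPMI + 5% FBS; compound pinned after 2 h settling; 48 h, 37 °C; CellTiter-Glo luminescence; % activity normalised to DMSO and no-cell wells; curves fitted, classed by r2 and efficacy.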
HepG2 viability – kills HepG2 cells in TGF-b inhibitor counter-screen. HepG2 CAGA-GFP viability, ATP luminescence, 18 h. Potency, µM (highest dose often 46.1 µM), inactives show top-dose activity change, negative = cytotoxicity, hits mostly cytotoxic. hit rate 0.76% among 410,000. AID 588856
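HepG2 CAGA-GFP cells (1000/well, DMEM with 1% FBS) received compound, then TGF-beta at 500 pg/mL final, and were incubated 18 hours at 37 degrees C. Viability was read by CellTiter-Glo luminescence. Media-only wells were set as complete cell-killing and DMSO as no toxicity.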
TGFb inhibitor – blocks TGF-b signaling; HepG2 CAGA-GFP TGF-b/SMAD3 reporter, GFP fluorescence, 18 h; TGF-beta stimulated, 500 pg/mL final; Potency, µM (highest dose often 46.1 µM), inactives show at the top dose activity, negative = inhibition, usual class: inhibitors; hit rate 1.2% among 410,000; also: % is scaled to controls: 0 for no effect and ±100 for the full control effect; nearly all actives have a fitted effect of over 65% in size
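Using HEPG2 CAGA-GFP reporter cells at 1000 cells/well, we pinned test compounds, stimulated with recombinant TGF-beta (500 pg/mL final) and measured total well GFP after 18 h.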
HT1080NT lethal – kills 2HG-producing HT-1080-NT fibrosarcoma cells; HT-1080-NT fibrosarcoma viability, CellTiter-Glo ATP luminescence, 48 h; Potency, µM (highest dose often 46.1 µM), for inactives: top-dose activity, negative = less viability, most hits filed as cytotoxic; hit rate 1.6% among 360,000;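 also: NT is the 2HG producing partner of a matched IDH1 knockdown line; 0% = DMSO-treated cells and -100% = media-only wells without cells; nearly all actives have a fitted effect of over 55% in size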
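HT-1080-NT fibrosarcoma cells (2HG-overproducing), 750 cells/well in RPMI with 5% FBS, dosed after 2 h and incubated 48 h at 37C. CellTiter-Glo luminescence normalized to DMSO and no-cell wells; concentration-response curves fitted and classed.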
* hit, by the source's call; i = inactive; ? = inconclusive; · = not tested or not shown. Calls follow the shape of the dose curve; as a rule, active = well fitted curve in the direction sought with a large enough effect; inconclusive = small, poorly fitted or top-dose-only effect, or another doubt; inactive = no such curve, though single readings can be large; an effect the other way counts as inactive or inconclusive. Potency is read from the fitted curve at half-maximal effect.

SMILES	ATXN viability	ATXN2 expr inh	HT1080 IDH1KD tx	HepG2 viability	TGFb inhibitor	HT1080NT lethal
O=C(Nc1ccc(Cl)cn1)c1cccc2ccccc12	i	·	11.6µM*	1.8%	0.5%	?
CCOCCCNC(=O)Cn1ncc2c([nH]c3ccccc32)c1=O	i	10.8%	·	5.5%	13.4%	·
CCCC(=O)NC(c1ccc(C)cc1)c1ccc2cccnc2c1O (stereo not drawn)	i	?	?	-18.4%	?	?
CCOc1c2c(c(-c3ccc4c(c3)OCO4)c3cc(OC)c(OC)cc13)C(=O)OC2	·	·	·	-40.1%	?	·
NCCNc1cc(N2CCCC2)ccc1[N+](=O)[O-]	?	-32.7%	-4.1%	-6.0%	-17.3%	-0.1%
Cc1cccc(C)c1-n1nnnc1SCc1nc(N)nc(N(C)C)n1	i	-16.3%	?	-61.4%	5.62µM*	?
O=C(Nc1ccc(Cl)cc1)C1Cc2c(-c3ccc(Cl)cc3)ccnc2O1 (stereo not drawn)	i	?	?	-57.4%	?	?
Cc1cccc(N2CCN(C(=O)c3cc(S(=O)(=O)N4CCCC4)cn3C)CC2)c1C	i	-23.7%	14.6µM*	-1.8%	?	?
Cc1noc2ncnc(Oc3ccc4ccccc4c3)c12	i	2.9%	0.2%	-50.9%	-1.6%	8.7%
Fc1ccc(-[n+]2nc(Nc3ccccc3)sc2-c2c(Cl)cccc2Cl)cc1	·	?	-23.2%	11.2µM*	?	?
CC(Nc1oc(-c2ccc(COc3ccccc3)o2)nc1C#N)c1ccccc1 (stereo not drawn)	?	?	·	11.2µM*	?	·
Cc1ccc(S(=O)(=O)NCC(=O)N(CC(=O)NCc2ccco2)Cc2ccccc2)cc1	i	-3.6%	10.7%	15.8µM*	2.2%	19.1%
CC(C)(C)c1ccc2c(c1)OC(C(=O)N/N=C\c1ccncc1)CO2 (stereo not drawn)	·	-19.4%	-25.0%	20µM*	-12.1%	-6.8%
Cc1ccc(C(=O)N/C(=C\c2ccc(-c3ccc(Br)cc3)o2)C(=O)NCCCN(C)C)cc1	31.6µM*	10µM*	23.1µM*	4.47µM*	7.08µM*	?
COc1cccc(-c2cnc3c(NC(C)=O)cc(-c4ccc(C(=O)NC5CC5)cc4)cn23)c1	?	?	20.6µM*	-36.1%	0.9%	18.4µM*
C=CCC[C@H](Cc1ccc(F)cc1)C(=O)OC[C@H](Cc1c[nH]c2ccccc12)NC(=O)[C@@H](CC=C)CC(=O)N(CCO)Cc1ccccc1	·	0.0%	?	-33.5%	?	?
CCCCCOc1ccc(/C(C)=N/NC2=NCCN2)cc1	i	?	-11.8%	-103.8%	?	0.4%
Cc1ccc(Cn2c(C(CO)Nc3nc(-c4ccc(Cl)c([N+](=O)[O-])c4)cs3)nc3ccccc32)cc1 (stereo not drawn)	?	-21.0%	-26.5%	-40.0%	15.8µM*	?
Cc1ccc(C(c2nc3ccccc3[nH]2)n2c(-c3ccccc3)nc3ccccc32)cc1 (stereo not drawn)	?	8.5%	?	-61.1%	20µM*	-19.1%
CC(=O)Nc1ccc(/C=C/c2nc3ccccc3s2)cc1	·	·	·	-33.0%	-21.0%	·
Cc1cc(Sc2ccc([N+](=O)[O-])cn2)ccc1Br	·	-20.2%	3.0%	12.8%	29.9%	-12.8%
COc1ccc(C[C@H]2CN3C(=NC[C@@H]3Cc3ccc(O)cc3)N2CCNC(=O)c2ccc(C)c(Br)c2)cc1	·	25.1µM*	?	15.8µM*	?	?

Screens (PubChem BioAssay)
